# Source: the supplement of paper PMC4466140
# What was measured:
# Experiment in all cases: SPOT peptide array binding signal intensity (averaged, normalized) (arbitrary units (background-subtracted, floor 0; scale differs between SH3 domains)); higher = stronger binding of the SH3 domain to the peptide
# AgAbp1 = biological target: AgAbp1
# Procedure, shortened: (§1)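 GST-fused SH3 domains, from four yeast species, were produced in E. coli BL21(DE3) and captured on glutathione Sepharose. Membranes of cellulose carrying synthetic 15-mer peptides, in which cysteines had been replaced by serines, were exposed to each domain at 10 μg/ml overnight at 4°C in TBS-based blocking buffer. After anti-GST antibody, an HRP anti-mouse secondary and luminol, spots were imaged and quantified using Genespotter. Binding signal is normalized and background-subtracted spot intensity, averaged over replicates, in arbitrary units that differ between domains.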
# AgBbc1 = biological target: AgBbc1
# Procedure, shortened: as §1
# AgBem1-D1 = biological target: AgBem1-D1
# Procedure, shortened: as §1
# AgBzz1-D1 = biological target: AgBzz1-D1
# Procedure, shortened: as §1
# AgBzz1-D2 = biological target: AgBzz1-D2
# Procedure, shortened: as §1
# AgCyk3 = biological target: AgCyk3
# Procedure, shortened: as §1
# AgFus1 = biological target: AgFus1
# Procedure, shortened: as §1
# AgHof1 = biological target: AgHof1
# Procedure, shortened: as §1
# AgHse1 = biological target: AgHse1
# Procedure, shortened: as §1
# AgLsb1 = biological target: AgLsb1
# Procedure, shortened: as §1
# AgLsb4 = biological target: AgLsb4
# Procedure, shortened: as §1
# AgMyo5 = biological target: AgMyo5
# Procedure, shortened: as §1
# AgNbp2 = biological target: AgNbp2
# Procedure, shortened: as §1
# AgRvs167 = biological target: AgRvs167
# Procedure, shortened: as §1
# AgSho1 = biological target: AgSho1
# Procedure, shortened: as §1
# AgSla1-D1-D2 = biological target: AgSla1-D1-D2
# Procedure, shortened: as §1
# AgSla1-D3 = biological target: AgSla1-D3
# Procedure, shortened: as §1
# CaAbp1-D1 = biological target: CaAbp1-D1
# Procedure, shortened: as §1
# CaAbp1-D2 = biological target: CaAbp1-D2
# Procedure, shortened: as §1
# CaBbc1 = biological target: CaBbc1
# Procedure, shortened: as §1
# CaBem1-D1 = biological target: CaBem1-D1
# Procedure, shortened: as §1
# CaBzz1-D1 = biological target: CaBzz1-D1
# Procedure, shortened: as §1
# CaBzz1-D2 = biological target: CaBzz1-D2
# Procedure, shortened: as §1
# CaCyk3 = biological target: CaCyk3
# Procedure, shortened: as §1
# CaFus1 = biological target: CaFus1
# Procedure, shortened: as §1
# CaHof1 = biological target: CaHof1
# Procedure, shortened: as §1
# CaHse1 = biological target: CaHse1
# Procedure, shortened: as §1
# CaLsb1 = biological target: CaLsb1
# Procedure, shortened: as §1
# CaLsb4 = biological target: CaLsb4
# Procedure, shortened: as §1
# CaMyo5 = biological target: CaMyo5
# Procedure, shortened: as §1
# CaNbp2 = biological target: CaNbp2
# Procedure, shortened: as §1
# CaRvs167 = biological target: CaRvs167
# Procedure, shortened: as §1
# CaRvs167-3 = biological target: CaRvs167-3
# Procedure, shortened: as §1
# CaSho1 = biological target: CaSho1
# Procedure, shortened: as §1
# CaSla1-D1-D2 = biological target: CaSla1-D1-D2
# Procedure, shortened: as §1
# CaSla1-D3 = biological target: CaSla1-D3
# Procedure, shortened: as §1
# ScAbp1 = biological target: ScAbp1
# Procedure, shortened: as §1
# ScBbc1 = biological target: ScBbc1
# Procedure, shortened: as §1
# ScBem1-D1 = biological target: ScBem1-D1
# Procedure, shortened: as §1
# ScBzz1-D1 = biological target: ScBzz1-D1
# Procedure, shortened: as §1
# ScBzz1-D2 = biological target: ScBzz1-D2
# Procedure, shortened: as §1
# ScCyk3 = biological target: ScCyk3
# Procedure, shortened: as §1
# ScFus1 = biological target: ScFus1
# Procedure, shortened: as §1
# ScHof1 = biological target: ScHof1
# Procedure, shortened: as §1
# ScHse1 = biological target: ScHse1
# Procedure, shortened: as §1
# ScLsb1 = biological target: ScLsb1
# Procedure, shortened: as §1
# ScLsb2 = biological target: ScLsb2
# Procedure, shortened: as §1
# ScLsb3 = biological target: ScLsb3
# Procedure, shortened: as §1
# ScLsb4 = biological target: ScLsb4
# Procedure, shortened: as §1
# ScMyo3 = biological target: ScMyo3
# Procedure, shortened: as §1
# ScMyo5 = biological target: ScMyo5
# Procedure, shortened: as §1
# ScNbp2 = biological target: ScNbp2
# Procedure, shortened: as §1
# ScPex13 = biological target: ScPex13
# Procedure, shortened: as §1
# ScRvs167 = biological target: ScRvs167
# Procedure, shortened: as §1
# ScSho1 = biological target: ScSho1
# Procedure, shortened: as §1
# ScSla1-D1-D2 = biological target: ScSla1-D1-D2
# Procedure, shortened: as §1
# ScSla1-D3 = biological target: ScSla1-D3
# Procedure, shortened: as §1
# SpAbp1-D1 = biological target: SpAbp1-D1
# Procedure, shortened: as §1
# SpBbc1 = biological target: SpBbc1
# Procedure, shortened: as §1
# SpBzz1-D1 = biological target: SpBzz1-D1
# Procedure, shortened: as §1
# SpBzz1-D2 = biological target: SpBzz1-D2
# Procedure, shortened: as §1
# SpCyk3 = biological target: SpCyk3
# Procedure, shortened: as §1
# SpHof1 = biological target: SpHof1
# Procedure, shortened: as §1
# SpHof1-2 = biological target: SpHof1-2
# Procedure, shortened: as §1
# SpHof1-3 = biological target: SpHof1-3
# Procedure, shortened: as §1
# SpHse1 = biological target: SpHse1
# Procedure, shortened: as §1
# SpLsb1 = biological target: SpLsb1
# Procedure, shortened: as §1
# SpLsb4 = biological target: SpLsb4
# Procedure, shortened: as §1
# SpMyo1 = biological target: SpMyo1
# Procedure, shortened: as §1
# SpNbp2 = biological target: SpNbp2
# Procedure, shortened: as §1
# SpPex13 = biological target: SpPex13
# Procedure, shortened: as §1
# SpRvs167 = biological target: SpRvs167
# Procedure, shortened: as §1
# SpSla1-D1-D2 = biological target: SpSla1-D1-D2
# Procedure, shortened: as §1
# SpSla1-D3 = biological target: SpSla1-D3
# Procedure, shortened: as §1
binder,measurement,setting,value
NAGIRPKFILALNDE,SPOT peptide array binding signal intensity,AgAbp1,≤ 0
same,SPOT peptide array binding signal intensity,AgBbc1,2.75
same,SPOT peptide array binding signal intensity,AgBem1-D1,11.5
same,SPOT peptide array binding signal intensity,AgBzz1-D1,44
same,SPOT peptide array binding signal intensity,AgBzz1-D2,77
same,SPOT peptide array binding signal intensity,AgCyk3,7
same,SPOT peptide array binding signal intensity,AgFus1,68
same,SPOT peptide array binding signal intensity,AgHof1,13.8
same,SPOT peptide array binding signal intensity,AgHse1,616
same,SPOT peptide array binding signal intensity,AgLsb1,2
same,SPOT peptide array binding signal intensity,AgLsb4,25
same,SPOT peptide array binding signal intensity,AgMyo5,1
same,SPOT peptide array binding signal intensity,AgNbp2,0.5
same,SPOT peptide array binding signal intensity,AgRvs167,2.33
same,SPOT peptide array binding signal intensity,AgSho1,9.5
same,SPOT peptide array binding signal intensity,AgSla1-D1-D2,3
same,SPOT peptide array binding signal intensity,AgSla1-D3,4
same,SPOT peptide array binding signal intensity,CaAbp1-D1,≤ 0
same,SPOT peptide array binding signal intensity,CaAbp1-D2,≤ 0
same,SPOT peptide array binding signal intensity,CaBbc1,1.5
same,SPOT peptide array binding signal intensity,CaBem1-D1,1
same,SPOT peptide array binding signal intensity,CaBzz1-D1,72
same,SPOT peptide array binding signal intensity,CaBzz1-D2,26.2
same,SPOT peptide array binding signal intensity,CaCyk3,2
same,SPOT peptide array binding signal intensity,CaFus1,1120
same,SPOT peptide array binding signal intensity,CaHof1,1
same,SPOT peptide array binding signal intensity,CaHse1,6.5
same,SPOT peptide array binding signal intensity,CaLsb1,1
same,SPOT peptide array binding signal intensity,CaLsb4,≤ 0
same,SPOT peptide array binding signal intensity,CaMyo5,27.2
same,SPOT peptide array binding signal intensity,CaNbp2,122
same,SPOT peptide array binding signal intensity,CaRvs167,1.17
same,SPOT peptide array binding signal intensity,CaRvs167-3,17
same,SPOT peptide array binding signal intensity,CaSho1,222
same,SPOT peptide array binding signal intensity,CaSla1-D1-D2,≤ 0
same,SPOT peptide array binding signal intensity,CaSla1-D3,10.8
same,SPOT peptide array binding signal intensity,ScAbp1,≤ 0
same,SPOT peptide array binding signal intensity,ScBbc1,≤ 0
same,SPOT peptide array binding signal intensity,ScBem1-D1,1
same,SPOT peptide array binding signal intensity,ScBzz1-D1,43
same,SPOT peptide array binding signal intensity,ScBzz1-D2,19
same,SPOT peptide array binding signal intensity,ScCyk3,54.5
same,SPOT peptide array binding signal intensity,ScFus1,159
same,SPOT peptide array binding signal intensity,ScHof1,≤ 0
same,SPOT peptide array binding signal intensity,ScHse1,628
same,SPOT peptide array binding signal intensity,ScLsb1,1.5
same,SPOT peptide array binding signal intensity,ScLsb2,≤ 0
same,SPOT peptide array binding signal intensity,ScLsb3,≤ 0
same,SPOT peptide array binding signal intensity,ScLsb4,≤ 0
same,SPOT peptide array binding signal intensity,ScMyo3,2.5
same,SPOT peptide array binding signal intensity,ScMyo5,≤ 0
same,SPOT peptide array binding signal intensity,ScNbp2,23.5
same,SPOT peptide array binding signal intensity,ScPex13,≤ 0
same,SPOT peptide array binding signal intensity,ScRvs167,≤ 0
same,SPOT peptide array binding signal intensity,ScSho1,158
same,SPOT peptide array binding signal intensity,ScSla1-D1-D2,≤ 0
same,SPOT peptide array binding signal intensity,ScSla1-D3,6.5
same,SPOT peptide array binding signal intensity,SpAbp1-D1,≤ 0
same,SPOT peptide array binding signal intensity,SpBbc1,4
same,SPOT peptide array binding signal intensity,SpBzz1-D1,201
same,SPOT peptide array binding signal intensity,SpBzz1-D2,≤ 0
same,SPOT peptide array binding signal intensity,SpCyk3,2
same,SPOT peptide array binding signal intensity,SpHof1,28.8
same,SPOT peptide array binding signal intensity,SpHof1-2,19
same,SPOT peptide array binding signal intensity,SpHof1-3,214
same,SPOT peptide array binding signal intensity,SpHse1,481
same,SPOT peptide array binding signal intensity,SpLsb1,≤ 0
same,SPOT peptide array binding signal intensity,SpLsb4,≤ 0
same,SPOT peptide array binding signal intensity,SpMyo1,≤ 0
same,SPOT peptide array binding signal intensity,SpNbp2,16.5
same,SPOT peptide array binding signal intensity,SpPex13,4
same,SPOT peptide array binding signal intensity,SpRvs167,3.5
same,SPOT peptide array binding signal intensity,SpSla1-D1-D2,4
same,SPOT peptide array binding signal intensity,SpSla1-D3,≤ 0
GTIARPLFLVVLFFI,SPOT peptide array binding signal intensity,CaNbp2,600
same,SPOT peptide array binding signal intensity,CaRvs167,49
same,SPOT peptide array binding signal intensity,CaRvs167-3,17
same,SPOT peptide array binding signal intensity,CaSho1,730
same,SPOT peptide array binding signal intensity,CaSla1-D1-D2,≤ 0
same,SPOT peptide array binding signal intensity,CaSla1-D3,5.75
same,SPOT peptide array binding signal intensity,ScAbp1,3
same,SPOT peptide array binding signal intensity,ScBbc1,≤ 0
same,SPOT peptide array binding signal intensity,ScBem1-D1,1
same,SPOT peptide array binding signal intensity,ScBzz1-D1,40
same,SPOT peptide array binding signal intensity,ScBzz1-D2,37.5
same,SPOT peptide array binding signal intensity,ScCyk3,50
same,SPOT peptide array binding signal intensity,ScFus1,2030
same,SPOT peptide array binding signal intensity,ScHof1,≤ 0
same,SPOT peptide array binding signal intensity,ScHse1,472
same,SPOT peptide array binding signal intensity,ScLsb1,≤ 0
same,SPOT peptide array binding signal intensity,ScLsb2,≤ 0
same,SPOT peptide array binding signal intensity,ScLsb3,≤ 0
same,SPOT peptide array binding signal intensity,ScLsb4,≤ 0
same,SPOT peptide array binding signal intensity,ScMyo3,≤ 0
same,SPOT peptide array binding signal intensity,ScMyo5,1
same,SPOT peptide array binding signal intensity,ScNbp2,78.5
same,SPOT peptide array binding signal intensity,ScPex13,≤ 0
same,SPOT peptide array binding signal intensity,ScRvs167,1.67
same,SPOT peptide array binding signal intensity,ScSho1,1050
same,SPOT peptide array binding signal intensity,ScSla1-D1-D2,≤ 0
same,SPOT peptide array binding signal intensity,ScSla1-D3,1
same,SPOT peptide array binding signal intensity,SpAbp1-D1,3.5
same,SPOT peptide array binding signal intensity,SpBbc1,2
same,SPOT peptide array binding signal intensity,SpBzz1-D1,111
same,SPOT peptide array binding signal intensity,SpBzz1-D2,≤ 0
same,SPOT peptide array binding signal intensity,SpCyk3,24
same,SPOT peptide array binding signal intensity,SpHof1,45
same,SPOT peptide array binding signal intensity,SpHof1-2,22.5
same,SPOT peptide array binding signal intensity,SpHof1-3,637
same,SPOT peptide array binding signal intensity,SpHse1,1630
same,SPOT peptide array binding signal intensity,SpLsb1,≤ 0
same,SPOT peptide array binding signal intensity,SpLsb4,≤ 0
same,SPOT peptide array binding signal intensity,SpMyo1,4.25
same,SPOT peptide array binding signal intensity,SpNbp2,160
same,SPOT peptide array binding signal intensity,SpPex13,1
same,SPOT peptide array binding signal intensity,SpRvs167,≤ 0
same,SPOT peptide array binding signal intensity,SpSla1-D1-D2,1
same,SPOT peptide array binding signal intensity,SpSla1-D3,≤ 0
